Data: the supplement of paper PMC10849652
The full data set covers some 7,900 targets. This sample favours those with a hit. About 0.6% of all pairs of compound and target were hits.

Assays:
Experiment in all cases: log2 fold change, soluble protein after heating vs DMSO (PISA); higher = thermal stabilisation; K562 cells, 10 uM, 30 min; active = over 0.2 and 3.5 SD of the protein, either way, in both replicates (recomputed)
saracatinib = compound: CN1CCN(CCOc2cc(OC3CCOCC3)c3c(Nc4c(Cl)ccc5c4OCO5)ncnc3c2)CC1 [saracatinib]
Method in brief: (§1)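 K562 cells at 2×10^6 cells/mL were given 10 μM compound for 30 min. Aliquots then went through 3 min of heating across 48°C-58°C, were pooled, and were extracted in PBS with 0.5% NP-40 at 4°C, and the supernatant after 21,000xg for 90 min was quantified by TMTpro 16plex LC-MS/MS with channel sums equalised. Thermal stability relative to control samples, from duplicates, is given as log2 fold change.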

sotrastaurin = compound: CN1CCN(c2nc(C3=C(c4c[nH]c5ccccc45)C(=O)NC3=O)c3ccccc3n2)CC1 [sotrastaurin]
Method in brief: as §1

alvocidib = compound: CN1CC[C@H](c2c(O)cc(O)c3c(=O)cc(-c4ccccc4Cl)oc23)[C@H](O)C1 [alvocidib]
Method in brief: as §1

Tubastatin A = compound: CN1CCc2c(c3ccccc3n2Cc2ccc(C(=O)NO)cc2)C1 [Tubastatin A]
Method in brief: as §1

[1] = compound: CNC(=O)C1=CC=CC=C1NC2=NC(=NC=C2Cl)NC3=C(C=C(C=C3)N4CCOCC4)OC
Method in brief: as §1

defactinib = compound: CNC(=O)c1ccc(Nc2ncc(C(F)(F)F)c(NCc3nccnc3N(C)S(C)(=O)=O)n2)cc1 [defactinib]
Method in brief: as §1

rucaparib = compound: CNCc1ccc(-c2[nH]c3cc(F)cc4c3c2CCNC4=O)cc1 [rucaparib]
Method in brief: as §1

[2] = compound: CNc1nc(-c2ccc3c(N)n[nH]c3c2)cc(N2C[C@@H](C(=O)NC3CCCCC3)CC[C@H]2C)n1
Method in brief: as §1

encorafenib = compound: COC(=O)N[C@@H](C)CNc1nccc(-c2cn(C(C)C)nc2-c2cc(Cl)cc(NS(C)(=O)=O)c2F)n1 [encorafenib]
Method in brief: as §1

[3] = compound: COC(=O)[C@H](CCSC)NC(=O)C1=C(C=C(C=C1)NC[C@H](CS)N)C2=CC=CC=C2
Method in brief: as §1

[4] = compound: COC1=CC=C(C=C1)CN2C=CC3=C2C=C(C=C3)C(=O)NO
Method in brief: as §1

filanesib = compound: CON(C)C(=O)N1N=C(c2cc(F)ccc2F)S[C@@]1(CCCN)c1ccccc1 [filanesib]
Method in brief: as §1

zotarolimus = compound: CO[C@H]1C[C@@H]2CC[C@@H](C)[C@@](O)(O2)C(=O)C(=O)N2CCCC[C@H]2C(=O)O[C@H]([C@H](C)C[C@@H]2CC[C@H](n3cnnn3)[C@H](OC)C2)CC(=O)[C@H](C)/C=C(\C)[C@@H](O)[C@@H](OC)C(=O)[C@H](C)C[C@H](C)/C=C/C=C/C=C/1C [zotarolimus]
Method in brief: as §1

idasanutlin = compound: COc1cc(C(=O)O)ccc1NC(=O)[C@@H]1N[C@@H](CC(C)(C)C)[C@](C#N)(c2ccc(Cl)cc2F)[C@H]1c1cccc(Cl)c1F [idasanutlin]
Method in brief: as §1

alisertib = compound: COc1cc(Nc2ncc3c(n2)-c2ccc(Cl)cc2C(c2c(F)cccc2OC)=NC3)ccc1C(=O)O [alisertib]
Method in brief: as §1

[5] = compound: COc1cc2nc(-c3cc(F)ccc3O)nc(N[C@@H]3CNC[C@H]3C(C)(C)O)c2cc1OC
Method in brief: as §1

gefitinib = compound: COc1cc2ncnc(Nc3ccc(F)c(Cl)c3)c2cc1OCCCN1CCOCC1 [gefitinib]
Method in brief: as §1

[6] = compound: COc1cccc2cc(-c3nc([C@H]4CC[C@H](C(=O)O)CC4)n4ncnc(N)c34)[nH]c12
Method in brief: as §1

lapatinib = compound: CS(=O)(=O)CCNCc1ccc(-c2ccc3ncnc(Nc4ccc(OCc5cccc(F)c5)c(Cl)c4)c3c2)o1 [lapatinib]
Method in brief: as §1

pictilisib = compound: CS(=O)(=O)N1CCN(Cc2cc3nc(-c4cccc5[nH]ncc45)nc(N4CCOCC4)c3s2)CC1 [pictilisib]
Method in brief: as §1

Measured: log2 fold change

PRPF38B (UniProt Q5VTL8)
active: [1] -0.287 | defactinib -0.27
inactive: saracatinib 0.011 | sotrastaurin -0.006 | alvocidib -0.073 | Tubastatin A -0.027 | rucaparib -0.08 | [2] -0.039 | encorafenib 0.015 | [3] 0.044 | [4] -0.004 | filanesib 0.163 | zotarolimus 0.016 | idasanutlin 0.039 | alisertib -0.09 | [5] 0.083 | gefitinib 0.002 | [6] 0.043 | lapatinib 0.027 | pictilisib 0.065

RAB11FIP1 (UniProt Q6WKZ4)
Chain of UniProt Q6WKZ4 (Q6WKZ4 whole entry, looked up): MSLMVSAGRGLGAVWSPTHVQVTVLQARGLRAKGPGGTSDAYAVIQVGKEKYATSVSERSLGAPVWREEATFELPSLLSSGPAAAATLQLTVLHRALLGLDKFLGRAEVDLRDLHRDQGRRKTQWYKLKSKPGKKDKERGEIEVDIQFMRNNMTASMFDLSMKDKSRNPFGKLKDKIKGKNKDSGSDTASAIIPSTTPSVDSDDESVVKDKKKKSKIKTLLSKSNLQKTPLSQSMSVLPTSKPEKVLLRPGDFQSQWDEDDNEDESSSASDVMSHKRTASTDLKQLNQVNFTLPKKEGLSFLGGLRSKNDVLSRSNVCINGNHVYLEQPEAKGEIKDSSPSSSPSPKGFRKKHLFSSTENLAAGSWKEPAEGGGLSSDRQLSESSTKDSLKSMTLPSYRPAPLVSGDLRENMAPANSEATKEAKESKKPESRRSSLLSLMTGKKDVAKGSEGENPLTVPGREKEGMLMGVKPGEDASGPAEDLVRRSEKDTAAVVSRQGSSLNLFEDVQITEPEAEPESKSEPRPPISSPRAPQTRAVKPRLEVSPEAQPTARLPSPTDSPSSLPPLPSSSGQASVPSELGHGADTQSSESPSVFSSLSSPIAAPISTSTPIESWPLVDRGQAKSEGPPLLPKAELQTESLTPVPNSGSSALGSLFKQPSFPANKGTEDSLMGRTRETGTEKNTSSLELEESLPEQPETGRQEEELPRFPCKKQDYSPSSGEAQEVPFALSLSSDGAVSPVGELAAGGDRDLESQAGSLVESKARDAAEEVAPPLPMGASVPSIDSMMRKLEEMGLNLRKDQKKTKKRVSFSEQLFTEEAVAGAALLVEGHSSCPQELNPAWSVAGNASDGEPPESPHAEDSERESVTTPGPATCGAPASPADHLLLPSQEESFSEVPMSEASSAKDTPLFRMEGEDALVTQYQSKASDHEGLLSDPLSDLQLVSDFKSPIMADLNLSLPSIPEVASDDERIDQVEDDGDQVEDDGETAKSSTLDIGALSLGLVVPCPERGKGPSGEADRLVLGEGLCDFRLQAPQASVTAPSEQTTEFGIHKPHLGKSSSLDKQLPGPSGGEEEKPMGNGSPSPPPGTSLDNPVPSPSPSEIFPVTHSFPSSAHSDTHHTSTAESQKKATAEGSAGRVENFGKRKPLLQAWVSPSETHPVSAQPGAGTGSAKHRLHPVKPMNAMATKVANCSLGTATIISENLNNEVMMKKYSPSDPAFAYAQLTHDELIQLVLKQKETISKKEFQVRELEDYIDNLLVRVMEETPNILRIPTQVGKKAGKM
inactive: saracatinib 0.021 | sotrastaurin -0.094 | alvocidib -0.028 | Tubastatin A 0.005 | [1] 0.045 | defactinib -0.16 | rucaparib -0.012 | [2] -0.043 | encorafenib 0.052 | [3] -0.019 | [4] -0.024 | filanesib 0.004 | zotarolimus 0 | idasanutlin -0.015 | alisertib 0.368 | [5] -0.03 | gefitinib -0.009 | [6] 0.007 | lapatinib 0.01 | pictilisib -0.107

PRKAR1B (UniProt P31321)
Chain of UniProt P31321 (P31321 whole entry, looked up): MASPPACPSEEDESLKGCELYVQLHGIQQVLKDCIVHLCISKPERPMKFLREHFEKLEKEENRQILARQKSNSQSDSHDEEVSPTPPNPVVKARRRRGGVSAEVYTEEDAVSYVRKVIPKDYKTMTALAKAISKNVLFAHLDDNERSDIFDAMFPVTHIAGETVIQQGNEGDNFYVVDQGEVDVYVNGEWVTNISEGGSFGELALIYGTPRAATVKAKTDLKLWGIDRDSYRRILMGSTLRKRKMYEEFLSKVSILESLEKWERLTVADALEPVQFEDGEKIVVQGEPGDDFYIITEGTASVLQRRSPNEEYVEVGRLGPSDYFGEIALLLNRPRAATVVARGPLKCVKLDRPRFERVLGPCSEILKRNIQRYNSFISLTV
inactive: saracatinib -0.137 | sotrastaurin -0.02 | alvocidib 0.128 | Tubastatin A 0.035 | [1] 0.247 | defactinib 0.117 | rucaparib 0.029 | [2] 0.047 | encorafenib 0.056 | [3] -0.067 | [4] 0.1 | filanesib 0.034 | zotarolimus 0.011 | idasanutlin -0.099 | alisertib 0.02 | [5] 0.027 | gefitinib 0.051 | [6] -0.162 | lapatinib 0.004 | pictilisib 0.199

PRKCG (UniProt P05129)
inactive: saracatinib 0.011 | sotrastaurin -0.373 | alvocidib -0.076 | Tubastatin A -0.025 | [1] 0.088 | defactinib -0.015 | rucaparib -0.021 | [2] -0.164 | encorafenib 0.19 | [3] -0.02 | [4] -0.071 | filanesib 0.019 | zotarolimus 0.118 | idasanutlin -0.011 | alisertib -0.01 | [5] 0.098 | gefitinib -0.025 | [6] -0.17 | lapatinib 0.055 | pictilisib 0.113

PHKG2 (UniProt P15735)
Chain of UniProt P15735 (P15735 whole entry, looked up): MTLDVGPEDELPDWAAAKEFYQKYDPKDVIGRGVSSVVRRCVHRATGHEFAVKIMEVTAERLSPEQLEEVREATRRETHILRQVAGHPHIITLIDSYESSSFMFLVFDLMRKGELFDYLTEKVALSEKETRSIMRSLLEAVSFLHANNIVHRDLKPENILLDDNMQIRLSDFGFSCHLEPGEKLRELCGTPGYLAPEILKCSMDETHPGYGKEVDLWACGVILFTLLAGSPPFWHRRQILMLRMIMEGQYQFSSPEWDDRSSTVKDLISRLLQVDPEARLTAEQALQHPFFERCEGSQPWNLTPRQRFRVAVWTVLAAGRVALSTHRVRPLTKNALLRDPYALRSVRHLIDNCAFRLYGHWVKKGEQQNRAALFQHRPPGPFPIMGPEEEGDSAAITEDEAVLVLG
inactive: saracatinib 0.002 | sotrastaurin -0.071 | alvocidib -0.069 | Tubastatin A 0.029 | [1] 0.167 | defactinib 0.026 | rucaparib -0.032 | [2] 0.1 | encorafenib 0.181 | [3] -0.025 | [4] 0.014 | filanesib -0.01 | zotarolimus -0.051 | idasanutlin 0.007 | alisertib -0.026 | [5] 0.219 | gefitinib -0.063 | [6] 0.015 | lapatinib 0.105 | pictilisib -0.055

PCYT1B (UniProt Q9Y5K3)
Chain of UniProt Q9Y5K3 (Q9Y5K3 whole entry, looked up): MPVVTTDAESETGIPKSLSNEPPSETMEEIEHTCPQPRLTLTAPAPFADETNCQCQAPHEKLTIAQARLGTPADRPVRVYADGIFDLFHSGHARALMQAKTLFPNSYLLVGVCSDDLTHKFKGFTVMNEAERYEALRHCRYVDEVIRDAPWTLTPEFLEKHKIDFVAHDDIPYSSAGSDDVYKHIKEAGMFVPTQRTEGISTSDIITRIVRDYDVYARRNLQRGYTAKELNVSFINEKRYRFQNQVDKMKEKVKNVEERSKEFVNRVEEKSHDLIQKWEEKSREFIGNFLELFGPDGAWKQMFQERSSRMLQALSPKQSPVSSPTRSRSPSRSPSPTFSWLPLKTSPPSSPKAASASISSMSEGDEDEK
inactive: saracatinib 0.133 | sotrastaurin -0.13 | alvocidib -0.236 | Tubastatin A -0.028 | [1] -0.028 | defactinib -0.162 | rucaparib -0.139 | [2] -0.036 | encorafenib 0.04 | [3] -0.029 | [4] 0.005 | filanesib 0.026 | zotarolimus 0 | idasanutlin -0.029 | alisertib -0.156 | [5] 0.131 | gefitinib -0.051 | [6] 0.018 | lapatinib -0.019 | pictilisib -0.12

PSMD5 (UniProt Q16401)
Chain of UniProt Q16401 (Q16401 whole entry, looked up): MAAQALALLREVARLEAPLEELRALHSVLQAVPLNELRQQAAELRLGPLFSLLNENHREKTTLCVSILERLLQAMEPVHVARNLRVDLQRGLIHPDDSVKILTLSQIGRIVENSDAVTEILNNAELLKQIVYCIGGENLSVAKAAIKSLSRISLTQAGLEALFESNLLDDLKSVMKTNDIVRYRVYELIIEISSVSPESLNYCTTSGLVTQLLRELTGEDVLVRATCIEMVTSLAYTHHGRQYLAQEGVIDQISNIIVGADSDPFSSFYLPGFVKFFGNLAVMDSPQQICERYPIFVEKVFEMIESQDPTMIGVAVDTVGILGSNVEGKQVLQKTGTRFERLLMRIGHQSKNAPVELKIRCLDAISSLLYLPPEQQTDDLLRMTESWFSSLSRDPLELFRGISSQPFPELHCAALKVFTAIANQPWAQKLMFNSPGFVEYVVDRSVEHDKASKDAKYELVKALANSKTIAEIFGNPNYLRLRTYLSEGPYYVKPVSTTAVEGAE
inactive: saracatinib 0.019 | sotrastaurin -0.014 | alvocidib -0.047 | Tubastatin A -0.037 | [1] 0.016 | defactinib -0.049 | rucaparib -0.045 | [2] -0.028 | encorafenib 0.008 | [3] 0.031 | [4] 0.024 | filanesib -0.046 | zotarolimus 0.013 | idasanutlin -0.055 | alisertib -0.055 | [5] -0.017 | gefitinib -0.013 | [6] 0 | lapatinib 0.017 | pictilisib -0.017

POLR1A (UniProt O95602)
inactive: saracatinib -0.027 | sotrastaurin -0.151 | alvocidib -0.06 | Tubastatin A 0.148 | [1] -0.138 | defactinib -0.011 | rucaparib 0.064 | [2] -0.089 | encorafenib -0.015 | [3] 0.115 | [4] 0.248 | filanesib 0.075 | zotarolimus -0.05 | idasanutlin 0.063 | alisertib -0.076 | [5] -0.007 | gefitinib 0.037 | [6] -0.008 | lapatinib 0.069 | pictilisib 0.078

PYGL (UniProt P06737)
inactive: saracatinib 0.063 | sotrastaurin -0.006 | alvocidib 0.097 | Tubastatin A -0.007 | [1] -0.185 | defactinib -0.039 | rucaparib -0.028 | [2] -0.065 | encorafenib 0.037 | [3] 0.008 | [4] -0.028 | filanesib 0.043 | zotarolimus -0.007 | idasanutlin -0.015 | alisertib -0.03 | [5] 0.095 | gefitinib -0.013 | [6] 0.051 | lapatinib -0.075 | pictilisib -0.122

PIP4K2B (UniProt P78356)
active: [5] 0.379
inactive: saracatinib -0.021 | sotrastaurin -0.088 | alvocidib 0.204 | Tubastatin A 0.022 | [1] 0.179 | defactinib 0.176 | rucaparib -0.035 | [2] -0.083 | encorafenib 0.049 | [3] -0.108 | [4] 0.028 | filanesib -0.146 | zotarolimus 0.025 | idasanutlin -0.104 | alisertib -0.045 | gefitinib 0.035 | [6] 0.207 | lapatinib -0.026 | pictilisib 0.022

POLR2A (UniProt P24928)
active: alvocidib 0.329 | [5] 0.258
inactive: saracatinib -0.012 | sotrastaurin 0.034 | Tubastatin A -0.012 | [1] -0.035 | defactinib 0.241 | rucaparib 0.126 | [2] 0.025 | encorafenib 0.027 | [3] -0.07 | [4] -0.005 | filanesib -0.021 | zotarolimus -0.026 | idasanutlin -0.054 | alisertib 0.001 | gefitinib 0.015 | [6] 0.042 | lapatinib 0 | pictilisib 0.05

PLCB3 (UniProt Q01970)
inactive: saracatinib -0.044 | sotrastaurin -0.039 | alvocidib -0.02 | Tubastatin A -0.027 | [1] 0.023 | defactinib -0.074 | rucaparib -0.015 | [2] -0.045 | encorafenib 0.004 | [3] -0.083 | [4] -0.004 | filanesib -0.118 | zotarolimus 0.007 | idasanutlin -0.044 | alisertib -0.05 | [5] -0.008 | gefitinib -0.003 | [6] 0.013 | lapatinib -0.028 | pictilisib 0.055

PDIK1L (UniProt Q8N165)
Chain of UniProt Q8N165 (Q8N165 whole entry, looked up): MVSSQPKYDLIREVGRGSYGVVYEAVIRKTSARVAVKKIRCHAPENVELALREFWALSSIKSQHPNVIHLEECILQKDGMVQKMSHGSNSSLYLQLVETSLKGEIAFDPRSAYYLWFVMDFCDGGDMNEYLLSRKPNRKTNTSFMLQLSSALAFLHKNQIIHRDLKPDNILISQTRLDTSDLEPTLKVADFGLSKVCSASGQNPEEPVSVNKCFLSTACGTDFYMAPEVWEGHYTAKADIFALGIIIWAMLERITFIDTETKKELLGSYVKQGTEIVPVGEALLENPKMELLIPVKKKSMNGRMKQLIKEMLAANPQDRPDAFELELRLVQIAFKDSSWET
inactive: saracatinib -0.062 | sotrastaurin 0.019 | alvocidib -0.087 | Tubastatin A 0.063 | [1] 0.192 | defactinib 0.014 | rucaparib 0.111 | [2] -0.064 | encorafenib -0.022 | [3] -0.115 | [4] -0.014 | filanesib 0.112 | zotarolimus -0.059 | idasanutlin 0.001 | alisertib 0.099 | [5] -0.127 | gefitinib 0.012 | [6] 0.092 | lapatinib 0.086

PHF5A (UniProt Q7RTV0)
Chain of UniProt Q7RTV0 (Q7RTV0 whole entry, looked up): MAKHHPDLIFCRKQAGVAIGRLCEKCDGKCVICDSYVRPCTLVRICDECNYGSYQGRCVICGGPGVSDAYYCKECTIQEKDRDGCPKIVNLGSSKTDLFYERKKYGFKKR
inactive: saracatinib 0.069 | sotrastaurin 0.047 | alvocidib 0.045 | Tubastatin A -0.027 | [1] 0.05 | defactinib 0.141 | rucaparib 0.04 | [2] -0.086 | encorafenib -0.017 | [3] 0.023 | [4] 0.014 | filanesib 0.087 | zotarolimus -0.024 | idasanutlin 0.056 | alisertib -0.033 | [5] 0.067 | gefitinib 0.003 | [6] 0.026 | lapatinib -0.051 | pictilisib 0.071

PTP4A2 (UniProt Q12974)
Chain of UniProt Q12974 (Q12974 whole entry, looked up): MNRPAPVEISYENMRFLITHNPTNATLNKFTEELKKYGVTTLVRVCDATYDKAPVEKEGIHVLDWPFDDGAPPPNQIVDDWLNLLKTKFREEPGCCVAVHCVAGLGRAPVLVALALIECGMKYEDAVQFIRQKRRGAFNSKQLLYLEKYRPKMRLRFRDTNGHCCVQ
active: alvocidib -0.332
inactive: saracatinib -0.038 | sotrastaurin 0.107 | Tubastatin A 0.057 | [1] -0.1 | defactinib -0.213 | rucaparib -0.143 | [2] -0.066 | encorafenib 0.008 | [3] 0.117 | [4] 0.078 | filanesib -0.062 | zotarolimus -0.022 | idasanutlin -0.079 | alisertib -0.055 | [5] 0.033 | gefitinib -0.007 | [6] -0.11 | lapatinib -0.078

PSMD7 (UniProt P51665)
Chain of UniProt P51665 (P51665 whole entry, looked up): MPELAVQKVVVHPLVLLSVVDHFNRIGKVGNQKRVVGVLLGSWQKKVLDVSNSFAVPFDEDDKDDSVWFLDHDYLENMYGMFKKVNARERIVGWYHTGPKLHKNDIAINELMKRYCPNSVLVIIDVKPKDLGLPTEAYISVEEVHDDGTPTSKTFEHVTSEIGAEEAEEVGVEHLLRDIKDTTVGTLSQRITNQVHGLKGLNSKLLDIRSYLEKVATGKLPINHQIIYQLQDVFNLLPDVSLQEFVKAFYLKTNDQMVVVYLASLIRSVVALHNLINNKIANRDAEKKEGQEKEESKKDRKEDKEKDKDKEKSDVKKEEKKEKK
inactive: saracatinib -0.018 | sotrastaurin -0.028 | alvocidib 0.088 | Tubastatin A 0.001 | [1] 0.015 | defactinib 0.079 | rucaparib 0.063 | [2] 0.022 | encorafenib 0.03 | [3] 0.017 | [4] -0.059 | filanesib 0.054 | zotarolimus -0.014 | idasanutlin 0.01 | alisertib -0.032 | [5] -0.027 | gefitinib -0.049 | [6] -0.022 | lapatinib 0.089 | pictilisib -0.078
